Among all 300,000 compounds or so, about 37,000 (12%) were called active. The sample holds actives, similar compounds and a random draw of the others, so the mix is not that of the screen. Cut-off read from the data, not from the text of the source: active = max response mostly above about 13% (no sharp cut-off); inactive = mostly below about 14%.
Test: Cycloheximide Counterscreen for Small Molecule Inhibitors of Shiga Toxin; note: read at 38.3 µM for the half of the compounds with a filed dose; 0% is about no effect
Details: cell reporter, cycloheximide protein synthesis inhibition counterscreen; hits give high values
For `O=C(N=C1SC2CS(=O)(=O)CC2N1c1cc(Cl)ccc1Cl)C1CC1` (stereo unspecified), the max response was 8.54% (inactive). With `Cc1ccc(-c2nn(-c3ccccc3)cc2/C=C2\SC(=S)N(CCCCCC(=O)O)C2=O)o1` the max response was 1.36% (inactive). For `CC(C)CC(=O)NC(=S)Nc1ccc(F)cc1F`, the max response was 23.2% (active). For `COc1cc(C2CC(=O)c3cnc(NC(C)=O)nc3C2)cc(OC)c1OC` (stereo unspecified), the max response was -4.71% (inactive). With `Cc1cc(=O)oc2cc(OCC(=O)N3CCN(c4ccc(F)cc4)CC3)c(Cl)cc12` the max response was -1.36% (inactive). With `CC(=O)c1cccc(NC(=O)c2ccncc2)c1` the max response was 7.01% (inactive). With `Cc1cccc(CC(=O)N2CCN=C2SCc2ccc([N+](=O)[O-])cc2)c1` the max response was -3.02% (inactive). In the case of `O=S(=O)(Nc1cccc2cccnc12)c1cccc2cccnc12`, the max response is reported as -4.18% (inactive). With `Cc1ccn2c(=O)c(C(=O)NCCC3=CCCCC3)c(O)nc2c1` the max response was 16.1% (inactive). With `Fc1ccc(/C=N/n2c(COc3ccccc3)n[nH]c2=S)cc1` the max response was -4.69% (inactive). With `CN(C)c1ccc(/C=C/C(=O)c2ccc(C(C)(C)C)cc2)cc1[N+](=O)[O-]` the max response was 9.22% (inactive). In the case of `N#Cc1ccc(C(=O)Nc2cccc3cccnc23)c(F)c1`, the max response is reported as -0.854% (inactive). With `Cc1ccc(N(C(=O)c2ccc(S(=O)(=O)N(C)C)cc2)C2C=CS(=O)(=O)C2)cc1` (stereo unspecified) the max response was -2.02% (inactive). In the case of `CCC(=O)Nc1ccc(Nc2nc(Cl)nc(Nc3ccc(NC(=O)CC)cc3)n2)cc1`, the max response is reported as -3.17% (inactive). For `Cc1nc2ccc(NC(=O)N3CCC(c4ccccc4)C3)cc2nc1C` (stereo unspecified), the max response was -1.48% (inactive). For `COc1ccc(/C=N/Nc2nc3ccccc3c(=O)[nH]2)cc1`, the max response was 43.2% (active). With `Cc1csc(SCC(=O)Nc2sccc2C#N)n1` the max response was 2.13% (inactive). With `Cc1ccc(S(=O)(=O)CC(=O)NC(C)c2ccccc2)cc1` (stereo unspecified) the max response was -0.898% (inactive). In the case of `COc1cccc(/C=N/Nc2ccc(Cl)nn2)c1`, the max response is reported as 25.6% (active). In the case of `COc1c(C(C)C)oc2cc3oc(=O)ccc3cc12`, the max response is reported as 60.5% (active). In the case of `CCOC(=O)CNC(=O)CSc1ncccc1-c1nc2ccccc2[nH]1`, the max response is reported as 6.47% (inactive). For `CCSc1nsc(NC(=O)Nc2ccccc2OC)n1`, the max response was 29.3% (active). With `COc1ccc(C)cc1NC(=O)CNCc1cccs1` the max response was 8.07% (inactive). With `COc1ccc(OC)c(NC(=O)c2sc3nc(C)cc(C)c3c2N)c1` the max response was 1.77% (inactive). In the case of `COc1ccc(N2CCN(S(=O)(=O)c3cc(Br)cnc3N)CC2)cc1`, the max response is reported as -1.92% (inactive). In the case of `COc1ccc(Nc2ncnc3ccc(Br)cc23)c(OC)c1`, the max response is reported as 26.7% (active). For `Brc1ccccc1C1N=C(c2ccccc2)NO1` (stereo unspecified), the max response was 46.9% (active). For `O=C(N/C(=C\c1ccc([N+](=O)[O-])cc1)C(=O)N1CCCCC1)c1ccco1`, the max response was -1.29% (inactive). With `COc1cc(SC#N)ccc1N=Cc1c(C)[nH]n(-c2ccc(C)cc2)c1=O` the max response was -1.77% (inactive). For `CC1C(=O)Nc2ccccc2N1C(=O)c1c(F)cccc1F` (stereo unspecified), the max response was -2.05% (inactive). For `Cc1nc(N)sc1N=Nc1c(C)n(C)n(-c2ccccc2)c1=O`, the max response was -1.65% (inactive). For `Cc1noc(C)c1COc1ccc2ccc(=O)oc2c1`, the max response was -2.41% (inactive). With `COc1ccc2c(c1)C=CC1(O2)N(CCO)c2ccccc2C1(C)C` (stereo unspecified) the max response was 26% (active). In the case of `COC(=O)c1sc(-c2ccc(C(C)(C)C)cc2)cc1NC(=O)/C=C/C(=O)O`, the max response is reported as 45.7% (active). For `Cc1cc(=O)[nH]c(SCC(=O)N2c3ccccc3CC2C)n1` (stereo unspecified), the max response was 1.01% (inactive). With `O=C(Nc1cccc(F)c1)NC1CCCc2ccccc21` (stereo unspecified) the max response was -2.71% (inactive). For `NC(=O)c1cc(S(=O)(=O)NCCCc2ccco2)cs1`, the max response was -2.26% (inactive). In the case of `O=C(COc1ccc(-n2cnnn2)cc1)Nc1ccccc1Cl`, the max response is reported as 9.71% (inactive). With `Cc1cc(C)c(C#N)c(SCC(=O)Nc2ccccc2)n1` the max response was 14% (active). For `COC(=O)C1CCN(C(=O)c2ccc3oc(Cc4ccc(Cl)cc4)nc3c2)CC1`, the max response was -2.56% (inactive). With `O=C(Nc1ccncc1)c1ccc([N+](=O)[O-])cc1Cl` the max response was -4.24% (inactive). With `CS(=O)(=O)N1CCc2nc(-c3ccccc3)sc2C1` the max response was 47.1% (active). In the case of `CC(C)NC(=O)COCc1cc(-c2ccc3c(c2)OCO3)on1`, the max response is reported as 34.6% (active). With `CCOC(=O)c1c(C)n(C)c2ccc(OC)c(NS(=O)(=O)CC)c12` the max response was 3.73% (inactive). For `CC(=O)Nc1ccc(S(=O)(=O)N2CCC(NC(=O)c3ccccc3)CC2)cc1`, the max response was -2% (inactive). For `NCCCCC(N)C(=O)O` (stereo unspecified), the max response was -7.46% (inactive). With `CCCn1c(SCC(N)=O)nnc1C(C)C` the max response was -4.34% (inactive). For `COc1ccc(CN(C)C(=O)c2cc(-c3ccc(C)cc3C)nc3ccccc23)c(OC)c1OC`, the max response was 9.76% (active). With `Cc1cccc(OCC(O)CN2CCN(S(=O)(=O)c3ccc(C)cc3C)CC2)c1` (stereo unspecified) the max response was 6.97% (inactive). In the case of `Cc1ccccc1-n1c(C)cc(/C=N/NC(=O)c2ccc(CN3CCOCC3)cc2)c1C`, the max response is reported as 1.39% (inactive). For `COc1ccc(-c2csc3ncnc(N4CCN(S(=O)(=O)c5ccccc5C#N)CC4)c23)cc1`, the max response was -2.23% (inactive). For `CCOc1ccc(C(CCc2ccccc2)NC(=O)c2ccc(OC)c(OC)c2)cc1OCC` (stereo unspecified), the max response was 7.29% (inactive). With `O=c1[nH]c(SCc2cccc(F)c2)nc2ccccc12` the max response was 0.0734% (inactive). For `COc1ccc(-c2oc3ncnc(NCCCO)c3c2-c2ccc(OC)cc2)cc1`, the max response was -2.49% (inactive). For `COc1ccc(C(=O)Nc2ccnn2C2CCN(Cc3ccncc3)CC2)cc1`, the max response was 7.85% (inactive). For `CCN(CC)C(=O)N1CCN(C(=O)c2ccc(C)cn2)CC1`, the max response was 27.2% (active). With `OC(COc1ccc(Br)cc1)CN1CCCC1` (stereo unspecified) the max response was -1.85% (inactive). With `O=C(C[n+]1ccc2c(c1)nnn2-c1ccccc1)c1ccc(Cl)cc1` the max response was 6.33% (inactive). In the case of `CCOC(=O)N1CCC(N2Cc3cccc(C(=O)Nc4ccc(S(=O)(=O)N(CC)CC)cc4)c3C2=O)CC1`, the max response is reported as -7.45% (inactive). In the case of `Cc1ccc(NC(=O)NCC(c2cccnc2)N2CCOCC2)cc1` (stereo unspecified), the max response is reported as -4.08% (inactive). In the case of `CCCCN(CC)C(=S)Nc1ccc2nc3n(c(=O)c2c1)CCCCC3`, the max response is reported as -3.24% (inactive). For `COc1ccc(C(=O)NC(=S)Nc2ccc(Cl)cn2)cc1OC`, the max response was -1.11% (inactive). With `CCc1ccnc(NC(=O)Nc2ccc(OCc3ccccc3)cc2)c1` the max response was 4.28% (inactive). With `Cc1cc(C(F)(F)F)nc(SCC(=O)Nc2nccs2)n1` the max response was -1.23% (inactive). With `S=C(NCc1ccco1)NCc1ccccc1Cl` the max response was -2.41% (inactive). For `COC(=O)c1cc(CNC(=O)CC(C)c2ccccc2)ccc1OC` (stereo unspecified), the max response was 0.629% (inactive). With `Cc1ccc(-n2ncc(C(=O)NC3CC3)c2C2CCN(C(=O)OC(C)(C)C)CC2)c(C)c1` the max response was 5.17% (inactive). For `COc1ccc(Cl)cc1NC(=O)C(C)N1CCc2ccccc21` (stereo unspecified), the max response was -0.595% (inactive). In the case of `CCC1CCCCN1CCCNC(=O)c1cc2c(Cl)nc3ccccc3c2s1` (stereo unspecified), the max response is reported as -11.5% (inactive). For `COc1ccccc1NC(=O)C1CCCN1S(=O)(=O)c1ccc(Cl)cc1` (stereo unspecified), the max response was 0.961% (inactive). For `O=C(OCC#CCSc1nnc(-c2ccncc2)o1)c1sc2ccccc2c1Cl`, the max response was -4.75% (inactive). With `Cc1ccc(C(NC(=O)N2CCCC2)C(Cl)(Cl)Cl)cc1F` (stereo unspecified) the max response was 10.7% (inactive). For `CC1=C(C(=O)NC2CC(C)(C)Cc3c2cnn3-c2ccc(C)cc2)OCCO1` (stereo unspecified), the max response was 10.7% (inactive). With `Cc1nc([N+](=O)[O-])cn1CC(=O)Nc1ccc2c(c1)OCO2` the max response was -2.41% (inactive). In the case of `CC(C)(C)NC(=O)NCc1ccco1`, the max response is reported as -1.96% (inactive). With `CCOC(=O)N1CCN(CC(=O)Nc2cc(C)nn2-c2nc3ccccc3s2)CC1` the max response was 2.1% (inactive). With `C=CCN1C(=O)C2(OCCCO2)c2cccc(Cl)c21` the max response was 1.84% (inactive). In the case of `COCCN1CCN(C(=O)c2cc(COc3ccc(F)cc3Cl)on2)CC1`, the max response is reported as 20.2% (active). For `COc1ccc(O)c(C(=O)c2cnc3c(c2)c(-c2ccc(F)cc2)c(C#N)c(=O)n3C)c1`, the max response was 11.3% (inactive). For `O=C(CN1CCN(c2ccccn2)CC1)Nc1ccc(Br)cc1`, the max response was -4.91% (inactive). For `O=C(Cn1cc(C(=O)C2CC2)c2ccccc21)Nc1ccccc1Cl`, the max response was -7.35% (inactive). In the case of `CCOc1cc(CNn2c(C)nnc2SCC(=O)NC(C)(C)C)ccc1OCC(=O)NC(C)(C)C`, the max response is reported as -1.88% (inactive). For `Cc1ccc(-n2c(SCC(=O)N3CCC(C(=O)O)CC3)nc3ccccc3c2=O)cc1C`, the max response was 25.2% (active). With `c1cnc(N2CCN(c3ccc4ccccc4n3)CC2)nc1` the max response was 53% (active). In the case of `Cc1cc(C)nc(N2CCN(c3ncnc4c3oc3ccccc34)CC2)n1`, the max response is reported as 10.4% (inactive). For `CCCC(=O)Nc1ccc(C(=O)N/N=C/c2ccc[nH]2)cc1`, the max response was 7.57% (inactive). In the case of `O=C(Cc1coc2ccc3ccccc3c12)NCc1cccs1`, the max response is reported as 11.8% (active). For `CCN1CCN(C2CCCCC2NS(=O)(=O)c2ccc(Cl)cc2)CC1` (stereo unspecified), the max response was -3.25% (inactive). In the case of `CC(C)(C)NS(=O)(=O)c1ccc(NC(=O)NC2CCCCC2)cc1`, the max response is reported as 9% (inactive). For `O=C(/C=C/c1ccc2c(c1)OCO2)NCc1cn2cc(Cl)ccc2n1`, the max response was 2.11% (inactive). With `Cc1cc(C)n(CC(O)CN(c2ccccc2)S(=O)(=O)c2ccc3ccccc3c2)n1` (stereo unspecified) the max response was -3.48% (inactive).

Source: PubChem BioAssay AID2314 (National Center for Advancing Translational Sciences (NCATS), 2010)
